Some test systems named below: HCT-15 colon; HT29 colon; SNB-75 CNS; SNB-19 CNS; U251 CNS; PC-3 prostate; SK-MEL-5 melanoma; UACC-62 melanoma; LOX IMVI melanoma; SK-MEL-28 melanoma.
Common to all, as to experiment: NCI-60 one-dose screen, 48 h (100 = growth as untreated, 0 = no growth, -100 = all killed)
Details in all cases: 10 µM unless noted

About 83,000 compounds went through this panel and 20% of them were active in at least one assay; those are over-represented in the sample as a whole.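 In brief: 96-well plates, 48 h treatment, single concentration, percent growth endpoint.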 Unmarked numbers belong to inactive results. The source made the active and inactive calls. How the source made its calls: active means growth percent below 10; inactive means the rest.

On to `O=C(CO[N+](=O)[O-])Nc1ccc(C(=O)/C=C/c2ccc3c(c2)OCO3)cc1`, for which the growth in the assay on HCT-15 colon is 76.7%; in the assay with HT29 colon, 30.1%; in the assay with SNB-75 CNS, 86.3%; in the assay on SNB-19 CNS, 104%; in the assay with U251 CNS it was 57.3%; with PC-3 prostate, 61.4%. Besides, the growth was 90.8% with SK-MEL-5 melanoma, 96% in the assay with UACC-62 melanoma, 21.5% with LOX IMVI melanoma and 104% in the assay with SK-MEL-28 melanoma.
`CCOC(=O)C(Cc1cc(I)c(O)c(I)c1)NC(=O)c1ccccc1` (stereo unspecified): the growth is 98.6% in the assay with HCT-15 colon; 99.9% with HT29 colon; 94.5% with SNB-75 CNS; 99.3% in the assay with SNB-19 CNS; 33.6% in the assay on U251 CNS; 99.1% in the assay with PC-3 prostate. In addition, the growth with SK-MEL-5 melanoma was 100%; in the assay with UACC-62 melanoma, 92.2%; with LOX IMVI melanoma, 103%; in the assay on SK-MEL-28 melanoma, 101%.
For `Cc1ccn2c(-c3csc(Nc4cccc(O)c4)n3)c(C)nc2c1`, the growth with HCT-15 colon is 17.1%; with HT29 colon, 61.7%; in the assay with SNB-75 CNS, -2.73% (active); in the assay on SNB-19 CNS, 49.2%; with U251 CNS it was 28.6%; with PC-3 prostate it was 26.6%. In addition, the growth in the assay with SK-MEL-5 melanoma is -42.9% (active); in the assay on UACC-62 melanoma, 21.5%; in the assay with SK-MEL-28 melanoma it was 37.7%.
For the compound `CC/C(Cc1ccccc1)=C(\c1ccc(OCCN2CCCC2)cc1)c1ccc(OC(C)=O)cc1`, the growth was 60.5% in the assay with HCT-15 colon; 24.4% with HT29 colon; 57.8% in the assay on SNB-75 CNS; 105% in the assay on SNB-19 CNS; 57.2% with U251 CNS; 79.5% with PC-3 prostate. In addition, the growth in the assay with SK-MEL-5 melanoma is 69.6%; with UACC-62 melanoma it was 43.9%; in the assay on LOX IMVI melanoma, 48.2%; in the assay with SK-MEL-28 melanoma, 21%.
For the compound `COc1ccccc1N1CCN(CCn2c(=O)c3c(c4ccccc4n3C)n(C)c2=O)CC1`, the growth in the assay with HCT-15 colon was 101%; with HT29 colon it was 68.3%; with SNB-75 CNS it was 107%; in the assay on SNB-19 CNS, 95.2%; in the assay with U251 CNS, 84.2%; in the assay with PC-3 prostate, 84.4%. The growth in the assay with SK-MEL-5 melanoma is 95.8%; with UACC-62 melanoma, 92.4%; in the assay on LOX IMVI melanoma it was 96.3%; in the assay with SK-MEL-28 melanoma it was 115%.
On to `COc1cc(OC)c(/C=C/S(=O)(=O)Cc2ccc(OC)c(N)n2)c(OC)c1`, for which the growth in the assay with HCT-15 colon is 7.7% (active); in the assay with HT29 colon, -9.76% (active); in the assay on SNB-75 CNS, 40.5%; with SNB-19 CNS, 35.8%; with U251 CNS, 8.02% (active); with PC-3 prostate, 26.8%. Further, the growth in the assay with SK-MEL-5 melanoma was -31.2% (active); in the assay with UACC-62 melanoma it was 42.3%; in the assay with LOX IMVI melanoma, 9.35% (active); in the assay with SK-MEL-28 melanoma, 53.7%.
On to `O=C1Nc2ccccc2C12CC(c1ccccc1)=NN2` (stereo unspecified), for which the growth was 33% with HCT-15 colon; 8.14% (active) with HT29 colon; 38.4% with SNB-75 CNS; 68.7% in the assay with SNB-19 CNS; 48.2% in the assay on PC-3 prostate; 30.5% in the assay with SK-MEL-5 melanoma. Also, the results for the growth in the assay on UACC-62 melanoma, with LOX IMVI melanoma and in the assay on SK-MEL-28 melanoma were 46.7%, 48.4% and 56.8%, respectively.
Regarding `COc1ccc(C(=O)/C=C/c2cc3ccccc3[nH]c2=O)cc1`, the growth in the assay with HCT-15 colon was 46.4%; in the assay on HT29 colon, 6.09% (active); in the assay with SNB-75 CNS, 2% (active); in the assay with SNB-19 CNS, 70.5%; in the assay on U251 CNS, 31.7%; in the assay with SK-MEL-5 melanoma, 72.5%. Also, the growth in the assay with UACC-62 melanoma was 67.7%; with LOX IMVI melanoma, 10.2%; with SK-MEL-28 melanoma, 88.2%.
`Cc1ccc2c(NCCCN(C)C)c3c(C)nn(C)c3nc2c1`: the growth with HCT-15 colon was 29%; in the assay on HT29 colon, 18%; with SNB-75 CNS, 25.5%; in the assay with SNB-19 CNS, 63%; with PC-3 prostate, 29.2%; with SK-MEL-5 melanoma, 51.3%. In addition, the growth in the assay on UACC-62 melanoma was 58.8%; with LOX IMVI melanoma, 15.5%; in the assay with SK-MEL-28 melanoma, 57.1%.
For the compound `CCOc1ccc(Nc2nc(-c3c(C)nc4ncccn34)cs2)cc1`, the growth with HCT-15 colon is 15.4%; with HT29 colon it was 4.76% (active); in the assay with SNB-75 CNS it was 22.9%; with SNB-19 CNS, 33.4%; with U251 CNS, 4.82% (active); with SK-MEL-5 melanoma, -11.6% (active). The growth in the assay on UACC-62 melanoma is 10.6%; with LOX IMVI melanoma, 23.1%; in the assay with SK-MEL-28 melanoma, 39%.
In the case of `COC(=O)C12C3C(=O)N(c4ccc(OC)cc4)C(=O)C3C(c3cn(-c4ccccc4)nc3C)N1[C@H](c1cn(-c3ccccc3)nc1C)[C@@H]1C(=O)N(c3ccc(OC)cc3)C(=O)[C@@H]12` (stereo partly specified), the growth in the assay with HCT-15 colon was 101%; in the assay on HT29 colon, 103%; in the assay on SNB-75 CNS, 89.9%; in the assay on SNB-19 CNS, 91.1%; in the assay with U251 CNS, 93.9%; with PC-3 prostate, 87%. Besides, the growth in the assay on SK-MEL-5 melanoma is 99.7%; in the assay with UACC-62 melanoma, 96.8%; in the assay with SK-MEL-28 melanoma it was 105%.
For `NC1=CSC2=N/C(=C\c3ccc(Cl)cc3)C(=O)N12`, the growth was 66.7% in the assay with HCT-15 colon; 62.6% in the assay on HT29 colon; 87.4% in the assay on SNB-75 CNS; 87% in the assay on SNB-19 CNS; 80.6% in the assay on PC-3 prostate; 72.6% in the assay with SK-MEL-5 melanoma. In addition, the values for the growth with UACC-62 melanoma, in the assay on LOX IMVI melanoma and with SK-MEL-28 melanoma were 90.3%, 50.6% and 96.3%, respectively.
`O=c1c2cccc3c(NC4CCCCC4)ccc(c32)c2nc3ccccc3n12`: the growth in the assay on HCT-15 colon is 74.8%; with HT29 colon it was 76.8%; in the assay on SNB-75 CNS, 83%; with SNB-19 CNS, 89.4%; in the assay with PC-3 prostate, 80%; in the assay with SK-MEL-5 melanoma, 66.1%. Besides, the results for the growth in the assay with UACC-62 melanoma, in the assay with LOX IMVI melanoma and in the assay on SK-MEL-28 melanoma were 82.8%, 73.4% and 92.1%, respectively.
Regarding `O=C1c2cccnc2C(=O)c2c1c(C(=O)OCCN1CCOCC1)c1ccccn21`, the growth was -65.6% (active) in the assay with HCT-15 colon; -35.4% (active) in the assay with HT29 colon; -13.9% (active) in the assay with SNB-75 CNS; 3.55% (active) in the assay on SNB-19 CNS; -47.5% (active) in the assay on U251 CNS; 15.3% in the assay with PC-3 prostate. The growth in the assay with SK-MEL-5 melanoma was -90.5% (active); with UACC-62 melanoma, -52.7% (active); with SK-MEL-28 melanoma, -3.26% (active).

The values above are taken from PubChem BioAssay (NCI).
